Screening data deposited in PubChem BioAssay by The Scripps Research Institute Molecular Screening Center.
TEAD-YAP block: TEAD-YAP interaction inhibition | inhibition, % at 9.12 µM | 640,000 tested, 1.4% active | AID 1259422 | HEK-TIYL cells, TEAD-Gal4/YAP UAS-luciferase luminescence; in the data active means inhibition above about 32%;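 further: 0% = median of test compound wells and 100% = reference inhibitor wells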
GPR151 ag: activators of human GPR151. Q8TDV0. PathHunter beta-arrestin GPR151 cells, luminescence. activation, % at 11.2 µM. 650,000 tested, 1% active; in the data active means activation above about 4.9%;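 further: 0% = median of compound wells and 100% = cells with positive control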
MITF inh: human MITF inhibition, primary screen. inhibition, % at 2.6 µM. O75030. 650,000 tested, 0.91% active. AlphaScreen MITF homodimerization, bead proximity signal; in the data active means inhibition above about 50%;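 further: 0% = vehicle wells with protein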
FBW7 activator: activators of human E3 ligase FBW7. Q969H0. AlphaScreen FBW7–phospho-cyclin E peptide binding, activator screen. normalized activity (activation), % at 26.1 µM. 650,000 tested, 0.13% active. AID 1259310; in the data active means normalized activity above about 1.9%;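 further: purified mutant Fbw7 with reduced substrate affinity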
* = called active by the depositor; ! = not active in a repeat. Sampled rows, rich in hits. Any-hit rate of the full collection: about 3.5%.

For COc1ccc(C)cc1NC(=O)c1sc2nc3n(c(=O)c2c1C)CCCC3 the results were TEAD-YAP block 0, GPR151 ag 2, MITF inh -1 and FBW7 activator 0.
For CCN1CCN(c2ncnc3c(-c4ccc(OC)cc4)nsc23)CC1 the results were TEAD-YAP block -55, GPR151 ag -1, MITF inh 12 and FBW7 activator 0.
For COc1ccc(C2CC(c3ccccc3O)=NN2C(=O)c2ccco2)cc1OC (configuration not stated) the results were TEAD-YAP block -6, GPR151 ag 1, MITF inh 13 and FBW7 activator 0.
COc1ccc(C2CC(c3ccccc3OC(F)F)Nc3ncnn32)cc1 (configuration not stated) was read as TEAD-YAP block 4, GPR151 ag 1, MITF inh -5 and FBW7 activator 0.
Screening CCOC(=O)N1CCN(C(=O)c2ccc(Cn3c(=S)[nH]c4ccccc4c3=O)cc2)CC1 returned TEAD-YAP block 45*, GPR151 ag -1, MITF inh -6 and FBW7 activator 0.
COc1cc(CN2CCNC(=O)C2CC(=O)NCCc2ccccc2Cl)cc(OC)c1 (configuration not stated) was read as TEAD-YAP block -1, GPR151 ag 0, MITF inh -18 and FBW7 activator 0.
Screening COc1ccccc1N1CCN(c2ncc(C(=O)N3CCN(C)CC3)c3ccccc23)CC1 returned TEAD-YAP block 35*, GPR151 ag 1, MITF inh 8 and FBW7 activator 0.
CCCCc1ccc(-n2nnnc2SCC(=O)Nc2sccc2C(N)=O)cc1 was read as TEAD-YAP block 37*, GPR151 ag 0, MITF inh -2 and FBW7 activator 0.
CC1(C)C(c2cccs2)=[N+]([O-])C2(CCCCCC2=O)N1O (configuration not stated) was read as TEAD-YAP block 4, GPR151 ag 1, MITF inh 8 and FBW7 activator 0.
`CCOC(=O)CNC(=S)Nc1ccccc1` gave TEAD-YAP block -2, GPR151 ag 0, MITF inh -15 and FBW7 activator 0.
Screening Cc1ncn(-c2ccc(Nc3ncc4cccc(-c5cccc6c5ccn6C)c4n3)cc2)n1 returned TEAD-YAP block 5, GPR151 ag 0, MITF inh -15 and FBW7 activator 0.
For Cc1nnc(N/N=C/c2cc(Br)ccc2O)[nH]c1=O the results were TEAD-YAP block 90*, GPR151 ag 1, MITF inh 114* and FBW7 activator -1.
`CC(=O)Nc1ccccc1NC(=O)c1cc([N+](=O)[O-])ccc1Cl` gave TEAD-YAP block 3, GPR151 ag 1, MITF inh -4 and FBW7 activator 0.
`O=C(CSCc1ccc(Br)cc1)NCCSc1ccc(Cl)cc1` gave TEAD-YAP block 9, GPR151 ag 3, MITF inh 5 and FBW7 activator 0.
For COc1ccc(S(=O)(=O)N2CCOc3ccccc32)cc1 the results were TEAD-YAP block 49*, GPR151 ag 1, MITF inh 19 and FBW7 activator 0.
`CC(=O)c1cccc(-c2nc(NCc3cccc(C(F)(F)F)c3)c3[nH]cnc3n2)c1` gave TEAD-YAP block -7, GPR151 ag 2, MITF inh -7 and FBW7 activator 0.
`CCOc1cccc(/C=N/NC(=O)c2cccnc2)c1O` gave TEAD-YAP block 15, GPR151 ag 0, MITF inh 70* and FBW7 activator 0.
CCCN1CCC2(CC1)NC(=O)N(CC(=O)NCCc1ccc(OC)c(OC)c1)C2=O was read as TEAD-YAP block 8, GPR151 ag 0, MITF inh 15 and FBW7 activator 2.7*.
`CC(=O)c1sc(NC(=O)c2ccc(Cl)cc2Cl)nc1C` gave TEAD-YAP block -56, GPR151 ag -1, MITF inh 1 and FBW7 activator 0.
O=C(CCCN1CC=C(n2c(=O)[nH]c3ccccc32)CC1)c1ccc(F)cc1 was read as TEAD-YAP block -4, GPR151 ag -1, MITF inh 0 and FBW7 activator 1.9*!.
For CC(=O)NC(=S)NNC(=O)c1ccccc1I the results were TEAD-YAP block -1, GPR151 ag -1, MITF inh 3 and FBW7 activator -1.
`COC(=O)c1cccc(-n2c(C)cc(/C=C(\C#N)C(=O)Nc3ccccc3)c2C)c1` gave TEAD-YAP block 39*, GPR151 ag 0, MITF inh -6 and FBW7 activator 0.
FC(F)(F)c1cccc(CNc2ncnc3sccc23)c1 was read as TEAD-YAP block 46*, GPR151 ag 4, MITF inh -13 and FBW7 activator 0.
